Drawing on article PMC5700166, this text covers binding signal for 14 sequences.

Common to all, as to assay: protein-binding microarray (PBM); PBM: ~300 nM protein, 6 mM HEPES pH 7.8, 80 mM KCl, 0.5 mM EDTA, 0.5 mM EGTA, 6% glycerol, 35 ng/ul poly-dIdC, 1% milk, 1 h, room temperature; Ap Aiptasia and Nv Nematostella (sea anemones) / Co Capsaspora / Aq Amphimedon (sponge) / Dm Drosophila / Hu human; RHD is the Rel homology domain; high values mean tight binding
Holding throughout (settings): dsDNA, one strand shown

The target in one assay is T1, GST-Ap-NF-kB RHD (Exaiptasia pallida (Aiptasia), UniProt A0A913YAJ5 2-422).
T1 sequence: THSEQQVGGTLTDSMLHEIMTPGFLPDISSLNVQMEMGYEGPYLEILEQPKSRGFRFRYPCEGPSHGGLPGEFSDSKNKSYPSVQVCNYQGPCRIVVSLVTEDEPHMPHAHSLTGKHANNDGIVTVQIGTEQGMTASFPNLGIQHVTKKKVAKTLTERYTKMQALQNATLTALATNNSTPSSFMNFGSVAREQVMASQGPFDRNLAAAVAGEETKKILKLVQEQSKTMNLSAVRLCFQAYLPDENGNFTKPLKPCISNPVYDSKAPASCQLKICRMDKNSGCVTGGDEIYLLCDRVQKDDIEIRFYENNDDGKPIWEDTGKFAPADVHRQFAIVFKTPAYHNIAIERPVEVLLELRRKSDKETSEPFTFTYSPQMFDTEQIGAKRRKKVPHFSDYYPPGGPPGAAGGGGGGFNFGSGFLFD

Assay [1] addresses T2, GST-Nv-NF-kB (Cys allele) (Nematostella vectensis, UniProt E5G601 2-411).
T2 sequence: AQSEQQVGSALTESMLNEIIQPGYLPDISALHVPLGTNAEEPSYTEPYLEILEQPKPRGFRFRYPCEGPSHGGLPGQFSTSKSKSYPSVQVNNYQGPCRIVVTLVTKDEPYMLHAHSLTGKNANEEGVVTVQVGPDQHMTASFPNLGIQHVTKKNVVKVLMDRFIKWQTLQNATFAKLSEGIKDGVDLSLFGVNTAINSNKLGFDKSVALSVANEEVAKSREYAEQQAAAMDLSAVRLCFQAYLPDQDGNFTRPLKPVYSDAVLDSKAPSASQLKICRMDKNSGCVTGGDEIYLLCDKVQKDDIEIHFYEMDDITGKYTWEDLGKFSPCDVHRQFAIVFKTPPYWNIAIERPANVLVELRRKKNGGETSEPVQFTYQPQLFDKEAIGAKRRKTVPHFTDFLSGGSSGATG

A further assay has as its target T3, GST-Co-NF-kB (Capsaspora owczarzaki, UniProt F1ARL5 200-546).
T3 sequence: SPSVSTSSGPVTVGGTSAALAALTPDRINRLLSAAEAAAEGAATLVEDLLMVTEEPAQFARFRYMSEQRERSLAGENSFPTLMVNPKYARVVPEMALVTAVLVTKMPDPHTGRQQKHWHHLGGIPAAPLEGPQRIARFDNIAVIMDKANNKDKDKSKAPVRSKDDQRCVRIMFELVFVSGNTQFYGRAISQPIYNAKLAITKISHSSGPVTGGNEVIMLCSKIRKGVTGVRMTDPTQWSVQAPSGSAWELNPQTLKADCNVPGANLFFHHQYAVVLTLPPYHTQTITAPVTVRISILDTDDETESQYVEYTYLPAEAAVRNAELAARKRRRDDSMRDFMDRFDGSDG

In another assay the target is T4, GST-Dm-Relish (Drosophila melanogaster, UniProt Q94527 99-473).
T4 sequence: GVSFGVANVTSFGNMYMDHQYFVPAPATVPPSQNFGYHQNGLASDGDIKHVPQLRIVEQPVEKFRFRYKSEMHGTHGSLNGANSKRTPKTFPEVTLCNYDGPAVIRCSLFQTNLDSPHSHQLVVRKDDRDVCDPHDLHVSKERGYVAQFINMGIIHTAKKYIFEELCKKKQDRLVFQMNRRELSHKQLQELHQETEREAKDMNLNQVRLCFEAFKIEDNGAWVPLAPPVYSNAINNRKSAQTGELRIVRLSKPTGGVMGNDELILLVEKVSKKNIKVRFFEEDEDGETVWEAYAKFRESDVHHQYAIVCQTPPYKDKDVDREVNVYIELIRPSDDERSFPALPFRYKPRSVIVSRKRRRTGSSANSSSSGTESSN

A further assay deals with T5, GST-Aq-NF-kB (Amphimedon queenslandica, UniProt A9Y5G7 2-389).
T5 sequence: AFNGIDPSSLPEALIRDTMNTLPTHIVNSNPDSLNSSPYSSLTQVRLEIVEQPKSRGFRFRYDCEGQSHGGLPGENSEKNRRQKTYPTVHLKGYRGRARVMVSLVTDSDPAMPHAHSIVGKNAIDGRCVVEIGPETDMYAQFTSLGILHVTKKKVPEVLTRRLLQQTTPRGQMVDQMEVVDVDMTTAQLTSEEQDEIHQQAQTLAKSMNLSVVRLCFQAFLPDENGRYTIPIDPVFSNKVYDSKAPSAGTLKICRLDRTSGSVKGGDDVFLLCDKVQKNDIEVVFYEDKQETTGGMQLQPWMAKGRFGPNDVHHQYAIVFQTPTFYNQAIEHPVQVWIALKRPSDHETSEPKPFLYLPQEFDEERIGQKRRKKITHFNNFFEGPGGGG

For “CCGATTAACATCAATTACCCCCCTGATGTTAATCGGGTCTTGATTCGCTTGACGCTGCTG”, the binding signal with GST-Ap-NF-kB RHD came out at 5.96 z-score; in assay [1] it was 4.69 z-score; with GST-Co-NF-kB it was 6.96 z-score; in the assay with GST-Dm-Relish, 4.49 z-score; in the assay with GST-Aq-NF-kB it was 5.14 z-score.

For “CCGATTAACATCAGCACCCCCCCTGATGTTAATCGGGTCTTGATTCGCTTGACGCTGCTG”, the binding signal with GST-Ap-NF-kB RHD is 5.67 z-score; in assay [1] it was 3.51 z-score; with GST-Co-NF-kB it was 4.07 z-score; with GST-Dm-Relish, 4.44 z-score; with GST-Aq-NF-kB it was 4.32 z-score.

For “CCGATTAACATCAAAAAGTTCCCTGATGTTAATCGGGTCTTGATTCGCTTGACGCTGCTG”, the binding signal with GST-Ap-NF-kB RHD came to 4.61 z-score; in assay [1] it was 5.3 z-score; in the assay with GST-Co-NF-kB it was 4.37 z-score; with GST-Dm-Relish it was 6.54 z-score; with GST-Aq-NF-kB, 5.9 z-score.

Regarding “CCGATTAACATCAAAAGACCCCCTGATGTTAATCGGGTCTTGATTCGCTTGACGCTGCTG”, the binding signal turned out to be 6.38 z-score in the assay with GST-Ap-NF-kB RHD; 5.12 z-score in assay [1]; 3.12 z-score with GST-Co-NF-kB; 8.16 z-score in the assay with GST-Dm-Relish; 6.25 z-score in the assay with GST-Aq-NF-kB.

Consider “CCGATTAACATCAATGGGAATTCTGATGTTAATCGGGTCTTGATTCGCTTGACGCTGCTG”, for which the binding signal came out at 2.8 z-score in the assay with GST-Ap-NF-kB RHD; 4.72 z-score in assay [1]; 2.98 z-score in the assay with GST-Co-NF-kB; 4.26 z-score with GST-Dm-Relish; 3.51 z-score in the assay with GST-Aq-NF-kB.

For “CCGATTAACATCAGGGAGTCCCATGATGTTAATCGGGTCTTGATTCGCTTGACGCTGCTG”, the binding signal was determined as 4.64 z-score with GST-Ap-NF-kB RHD; 3.33 z-score in assay [1]; 1.13 z-score in the assay with GST-Co-NF-kB; 9.06 z-score in the assay with GST-Dm-Relish; 4.21 z-score with GST-Aq-NF-kB.

On to “CCGATTAACATCAGCCCCCCCCATGATGTTAATCGGGTCTTGATTCGCTTGACGCTGCTG”, for which the binding signal stood at 4.34 z-score with GST-Ap-NF-kB RHD; 2.9 z-score in assay [1]; 5.27 z-score with GST-Co-NF-kB; 4.42 z-score with GST-Dm-Relish; 4.51 z-score in the assay with GST-Aq-NF-kB.

For “CCGATTAACATCAGGGGGGGTTATGATGTTAATCGGGTCTTGATTCGCTTGACGCTGCTG”, the binding signal is 6.15 z-score in the assay with GST-Ap-NF-kB RHD; 3.92 z-score in assay [1]; 4.45 z-score with GST-Co-NF-kB; 6.55 z-score in the assay with GST-Dm-Relish; 5.06 z-score with GST-Aq-NF-kB.

In the case of “CCGATTAACATCAGGGAATTAAATGATGTTAATCGGGTCTTGATTCGCTTGACGCTGCTG”, the binding signal turned out to be 2.06 z-score in the assay with GST-Ap-NF-kB RHD; 4.46 z-score in assay [1]; 3.84 z-score in the assay with GST-Co-NF-kB; 2.47 z-score with GST-Dm-Relish; 4.32 z-score in the assay with GST-Aq-NF-kB.

In the case of “CCGATTAACATCAAATTTCCCGCTGATGTTAATCGGGTCTTGATTCGCTTGACGCTGCTG”, the binding signal in the assay with GST-Ap-NF-kB RHD was 3.85 z-score; in assay [1], 5.17 z-score; with GST-Co-NF-kB, 4.99 z-score; in the assay with GST-Dm-Relish, 2.88 z-score; in the assay with GST-Aq-NF-kB it was 5.22 z-score.

As for “CCGATTAACATCACGGGATTTACTGATGTTAATCGGGTCTTGATTCGCTTGACGCTGCTG”, the binding signal in the assay with GST-Ap-NF-kB RHD is 2.52 z-score; in assay [1], 2.6 z-score; with GST-Co-NF-kB it was 1.01 z-score; in the assay with GST-Dm-Relish, 7.12 z-score; with GST-Aq-NF-kB, 3.52 z-score.

Take “CCGATTAACATCAAAACTTCCCATGATGTTAATCGGGTCTTGATTCGCTTGACGCTGCTG”: the binding signal with GST-Ap-NF-kB RHD was found to be 3.04 z-score; in assay [1], 3.7 z-score; with GST-Co-NF-kB it was 2.63 z-score; with GST-Dm-Relish, 4.52 z-score; in the assay with GST-Aq-NF-kB, 4.42 z-score.

Consider “CCGATTAACATCAGGGGACGCACTGATGTTAATCGGGTCTTGATTCGCTTGACGCTGCTG”, for which the binding signal with GST-Ap-NF-kB RHD is 4.45 z-score; in assay [1] it was 4.2 z-score; with GST-Co-NF-kB, 2.19 z-score; with GST-Dm-Relish, 5.79 z-score; with GST-Aq-NF-kB, 4.68 z-score.

For “CCGATTAACATCAAAACAATCCCTGATGTTAATCGGGTCTTGATTCGCTTGACGCTGCTG”, the binding signal with GST-Ap-NF-kB RHD was determined as 2.49 z-score; in assay [1] it was 3.19 z-score; with GST-Co-NF-kB it was 1.41 z-score; with GST-Dm-Relish, 2.25 z-score; in the assay with GST-Aq-NF-kB it was 4.66 z-score.
